This is a sample that favours compounds with a hit; in the whole collection about 0.95% have one here.
LmPK inh – blocks Leishmania mexicana pyruvate kinase activity | purified LmPK, Kinase-Glo ATP luminescence, 1 h | hit rate 0.37% among 290,000 | Potency, µM (highest dose often 57.5 µM), for the others: top-dose activity change, negative = inhibition, hits mostly inhibitors | AID 1721 | Q27686
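qHTS format; LmPK 0.1 nM; substrates PEP 0.5 mM and ADP 0.1 mM. One-hour room-temperature incubation, then coupled luciferase luminescence; 0.5 nM enzyme wells mark activation.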
Giardia FBPA inh-1 – blocks Giardia fructose-bisphosphate aldolase activity | A8B2U2 | purified Giardia FBPA | Potency, µM (top dose mostly 59.6 µM), inactives show top-dose activity, negative = inhibition, hits mostly inhibitors | hit rate 0.71% among 290,000 | AID 2451; also: nearly all actives have a fitted effect of over 55% in size
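40 nM FBPA preincubated 10 min at RT with compound (up to 57.5 uM final), then substrate plus GAPDH/TPI/NAD/arsenate coupling and diaphorase/resazurin added. Fluorescence read after 20 min at RT, 525/598 nm.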
RE007 growth inh – less growth of the S. pombe RE007 Vpr strain; hit rate 0.21% among 360,000; AID 651644; Potency, µM (highest dose often 92.2 µM), for the others: at the top dose activity change, negative = less growth, actives largely listed as inhibitors; S. pombe RE007 Vpr strain, BacTiter-Glo ATP luminescence, 24 h; active = well fitted falling curve with a large enough effect; inconclusive = small, poorly fitted or top-dose-only effect; inactive = no such curve, though single readings can be large or run the other way; also: nearly all actives have a fitted effect of over 50% in size
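Fission yeast strain RE007, carrying one chromosomally integrated HIV-1 vpr copy, was seeded at OD 0.01 in PMG+AL medium with 23 nL pinned compound. After 24 h at 30 °C and 99% humidity, viability was read by BacTiter-Glo luminescence.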
Tb PYK inh – T. brucei pyruvate kinase inhibition | Potency, µM (doses to about 76.8 µM), for inactives: at the top dose activity, negative = inhibition, actives largely listed as inhibitors | Q57TT1 | AID 624173 | hit rate 0.12% among 410,000 | TbPYK enzyme, Kinase-Glo Plus ATP luminescence, 45 min; also: nearly all actives have a fitted effect of over 50% in size
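T. brucei PYK with substrate was exposed to pin-transferred compounds across a concentration series, then started with 130 uM ADP (final). After 45 min at room temperature, Kinase-Glo Plus luminescence was read, normalized and curve-fitted.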
Giardia growth – blocks growth of Giardia lamblia trophozoites | hit rate 5% among 1,500 | Giardia lamblia trophozoite growth inhibition | shares compounds with Giardia FBPA inh-1 | Potency, µM (titrated, usually from 57.5 µM), for the others: at the highest dose activity change, negative = inhibition, hits mostly inhibitors | AID 2785;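 also: trophozoites exposed to compound for 48 h at 37 °C; nearly all actives have a fitted effect of over 70% in size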
Mammalian tox – toxic to mammalian cells in Giardia aldolase counter-screen; shares compounds with Giardia FBPA inh-1; mammalian cell viability counter-screen, qHTS; Potency, µM (top dose mostly 57.5 µM), for the others: at the top dose viability change, negative = toxicity, usual class: inhibitors; hit rate 4% among 1,500; AID 2786;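 also: Chinese hamster ovary cells used as mammalian cytotoxicity surrogate; viability measured as cellular ATP by luminescence; compound exposure lasted 48 h before reading; nearly all actives have a fitted effect of over 60% in size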
Giardia FBPA inh-2 – confirmation of Giardia fructose-bisphosphate aldolase inhibitors. shares compounds with Giardia FBPA inh-1. purified Giardia aldolase enzyme activity, qHTS. Potency, µM (doses to about 57.5 µM), inactives show at the top dose activity change, negative = inhibition, hits mostly inhibitors. hit rate 5% among 1,500. AID 2787; also: nearly all actives have a fitted effect of over 45% in size
Rabbit FBPA inh – selectivity test for Giardia aldolase inhibitors: rabbit aldolase; shares compounds with Giardia FBPA inh-1; Rabbit muscle FBPA enzyme inhibition, selectivity counter-screen; Potency, µM (series often up to 57.5 µM), for the others: at the top dose activity, negative = inhibition, usual class: inhibitors; hit rate 4% among 1,500; AID 2794; also: nearly all actives have a fitted effect of over 60% in size
Target sequence (P00883 whole entry, looked up): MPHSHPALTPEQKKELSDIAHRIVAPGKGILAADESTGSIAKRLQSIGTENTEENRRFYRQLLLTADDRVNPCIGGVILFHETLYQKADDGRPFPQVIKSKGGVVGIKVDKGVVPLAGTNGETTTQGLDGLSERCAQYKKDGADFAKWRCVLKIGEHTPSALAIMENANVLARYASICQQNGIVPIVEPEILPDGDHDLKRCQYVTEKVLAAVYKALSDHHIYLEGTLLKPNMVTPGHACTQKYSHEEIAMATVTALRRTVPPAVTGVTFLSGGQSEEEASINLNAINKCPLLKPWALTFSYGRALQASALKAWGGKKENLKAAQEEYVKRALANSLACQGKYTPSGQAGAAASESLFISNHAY
GAPDH coupling – GAPDH inhibition flagged for Giardia aldolase hits; hit rate 6% among 1,500; shares compounds with Giardia FBPA inh-1; GAPDH coupling enzyme counterscreen, biochemical, qHTS; Potency, µM (highest dose often 57.5 µM), for inactives: top-dose activity change, negative = inhibition, hits mostly inhibitors; also: nearly all actives have a fitted effect of over 55% in size
Numbers without * were called inactive; [ ] = remark or other dose. Unless noted, calls follow the shape of the dose curve; as a rule, active = well fitted curve in the direction sought with a large enough effect; inconclusive = small, poorly fitted or top-dose-only effect, or another doubt; inactive = no such curve, though single readings can be large; an effect the other way counts as inactive or inconclusive. % is scaled to controls: 0 for no effect and ±100 for the full control effect; potency is read from the fitted curve at half-maximal effect.

Results for Cn1ncc(C(N)=O)c1NC(=S)NC(=O)c1ccc(Br)o1 ?
LmPK inh: 0%; Giardia FBPA inh-1: 16µM*; RE007 growth inh: -16%; Tb PYK inh: -6%; Giardia growth: -7%[10.4 µM]; Mammalian tox: -9%; Giardia FBPA inh-2: 1%; Rabbit FBPA inh: 5%; GAPDH coupling: 8%

Results for COc1ccc(CCCC(=O)N/N=C/c2ccccc2OC)cc1 ?
LmPK inh: 8%; Giardia FBPA inh-1: 16µM*; RE007 growth inh: 3%; Tb PYK inh: -6%; Giardia growth: -12%[10.4 µM]; Mammalian tox: -12%; Giardia FBPA inh-2: inconclusive; Rabbit FBPA inh: 40µM*; GAPDH coupling: 25µM*

What do the screens show for `COc1ccc(NC(=O)CN2C(=O)C(=O)c3ccccc32)c(OC)c1`?
Tb PYK inh: -8%

What do the screens show for `CCC=CC[C@H]1C(=O)CC[C@@H]1CC(=O)OC`?
Tb PYK inh: -1%

Results for CC(=O)c1ccc(OCC(O)CN2CCN(CC(O)COc3ccc(C(C)=O)cc3)CC2)cc1 (stereo not given) ?
LmPK inh: -4%; Giardia FBPA inh-1: 8%; RE007 growth inh: -10%; Tb PYK inh: 2%

What do the screens show for `CCOC(=O)C(=O)Nc1c(C(=O)Nc2cccc(F)c2)oc2ccccc12`?
Tb PYK inh: 6%

Results for CCc1cnc2c(c1SCC(=O)c1ccc(Cl)cc1)c(=O)n(C)c(=O)n2C ?
Tb PYK inh: -24%

Results for Cc1no[n+]([O-])c1COc1cccc(/C=N/Nc2nncn2N)c1 ?
LmPK inh: 0%; Giardia FBPA inh-1: 14µM*; RE007 growth inh: 8%; Tb PYK inh: -5%; Giardia growth: 39%; Mammalian tox: 8%; Giardia FBPA inh-2: 18µM*; Rabbit FBPA inh: inconclusive; GAPDH coupling: 20µM*

How did CCCCC(=O)N1C/C=C\C(c2ccc(OC)cc2)N(Cc2ccc(F)cc2)C(=O)C1Cc1ccccc1 (stereo not given) do in these assays?
Giardia FBPA inh-1: -5%

How did Cc1c(NN=C(C#N)C#N)c(=O)n(-c2ccccc2)n1C do in these assays?
LmPK inh: 9%; Giardia FBPA inh-1: 25µM*; RE007 growth inh: -1%; Tb PYK inh: -5%; Giardia growth: 17%; Mammalian tox: 21%; Giardia FBPA inh-2: 1%; Rabbit FBPA inh: 2%; GAPDH coupling: 5%

How did Clc1ccc(SCCOCCN2CCOCC2)cc1 do in these assays?
LmPK inh: 1%; Giardia FBPA inh-1: 18µM*; RE007 growth inh: -10%; Tb PYK inh: 22%; Giardia growth: 9%[10.4 µM]; Mammalian tox: 25%; Giardia FBPA inh-2: 11%; Rabbit FBPA inh: -1%; GAPDH coupling: 11%

How did O=C(/C=C/c1ccc(O)c(O)c1)c1ccccc1O do in these assays?
LmPK inh: inconclusive; Giardia FBPA inh-1: -27%; RE007 growth inh: inconclusive; Tb PYK inh: -23%

How did CCCCN(C)C(=O)C1CCC(CNS(=O)(=O)c2ccc(Cl)cc2)CC1 (stereo not given) do in these assays?
Tb PYK inh: -1%[15.4 µM]

High-throughput results (PubChem BioAssay)
